Test results taken from PubChem BioAssay (EPA / NIEHS).
Records with an inconclusive call do not appear. The source made the active and inactive calls. How the source made its calls, unless noted: active means hit-call score of the fitted dose curve at least 0.9, where 1 is the maximum; inactive means score below 0.9.

Experiments:
[1] = read-out: Monokine induced gamma interferon (MIG), CXCL9 (gene 4283); test: BSK_3C_MIG: BioMAP Diversity Plus: 3C Assay for Monokine induced gamma interferon (MIG) Biomarker Activity (AID 2283021); conditions: primary human endothelial cells (HUVEC); actives raise or lower the signal;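 on AC50: MIG protein level measured by immunoassay in the treated endothelial cultures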
Outline: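 Primary human umbilical vein endothelial cells in the 3C system were exposed to chemical for 24 h, after which MIG was quantified by ELISA. Activity was fitted bidirectionally against DMSO as negative control and baseline.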

[2] = BSK_3C_SRB: Viability Assessment in the BioMAP Diversity Plus: 3C Assay (AID 2283023); conditions: primary human endothelial cells (HUVEC);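 further: cells read 24 h after compound dosing; fitted both ways against DMSO so a hit may be signal rise or drop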
Outline: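 Absorbance at 560 nm of sulforhodamine B-stained (0.1%) total protein served as a cytotoxicity readout in human umbilical vein endothelial cells, 24 h after chemical treatment. Signal was fitted bidirectionally relative to DMSO.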

[3] = read-out: Matrix Metallopeptidase 1 (MMP1), MMP1 (gene 4312); test: BSK_BE3C_MMP1: BioMAP Diversity Plus: BE3C Assay for Matrix Metallopeptidase 1 (MMP1) Biomarker Activity (AID 2283024); conditions: primary human bronchial epithelial cells; actives raise or lower the signal
Outline: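 Primary human bronchial epithelial cells were dosed with test chemicals, and MMP1 levels were measured by ELISA 24 h later. Data were fitted bidirectionally against DMSO as the negative control and activity baseline.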

[4] = BSK_3C_Vis: BioMAP Diversity Plus: 3C Assay for Morphology Visualization (AID 2283025); conditions: primary human endothelial cells (HUVEC);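 further: fitted both ways so gain or loss versus DMSO counts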
Outline: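 Human umbilical vein endothelial cells in the 3C system were imaged by light microscopy 24 h after chemical dosing to record cell morphology. Activity was fitted bidirectionally against DMSO as negative control and baseline; the endpoint serves as a background control.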

[5] = read-out: Pselectin, SELP (gene 6403); test: BSK_4H_Pselectin: BioMAP Diversity Plus: 4H Assay for Pselectin Biomarker Activity (AID 2283026); conditions: primary human endothelial cells (HUVEC); actives raise or lower the signal
Outline: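 Primary human umbilical vein endothelial cells were exposed to test chemical for 24 h, then cell-surface P-selectin was quantified by ELISA. Activity was fitted bidirectionally against DMSO as negative control and baseline.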

[6] = BSK_4H_SRB: Viability Assessment in the BioMAP Diversity Plus: 4H Assay (AID 2283027); conditions: primary human endothelial cells (HUVEC);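 further: cells exposed to compound for 24 h before staining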;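 on AC50: curves fitted both ways versus DMSO so AC50 may be loss or gain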
Outline: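 Absorbance at 560 nm of SRB-stained total protein served as the viability read-out in confluent primary human umbilical vein endothelium 24 h after chemical treatment. Curves were fitted bidirectionally against DMSO as negative control.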

[7] = BSK_BE3C_SRB: Viability Assessment in the BioMAP Diversity Plus: BE3C Assay (AID 2283028); conditions: primary human bronchial epithelial cells;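 on AC50: fitted both ways so AC50 may mark signal gain or loss versus DMSO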
Outline: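 Cells (human bronchial epithelial, primary) are treated with chemicals, and after 24 h the parallel cultures are fixed in 10% TCA. These are then stained with 0.1% SRB and read at 560 nm. Gain or loss of signal is fitted relative to DMSO.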

[8] = read-out: Thrombomodulin, THBD (gene 7056); test: BSK_3C_Thrombomodulin: BioMAP Diversity Plus: 3C Assay for Thrombomodulin Biomarker Activity (AID 2283029); conditions: primary human endothelial cells (HUVEC); actives raise or lower the signal
Outline: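 Primary human umbilical vein endothelial cells (3C system) were exposed to chemical for 24 h, then thrombomodulin levels were measured by ELISA. Activity was fitted bidirectionally against the DMSO negative control as baseline.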

[9] = read-out: Urokinase-type plasminogen activator receptor (uPAR), PLAUR (gene 5329); test: BSK_4H_uPAR: BioMAP Diversity Plus: 4H Assay for Urokinase-type plasminogen activator receptor (uPAR) Biomarker Activity (AID 2283030); conditions: primary human endothelial cells (HUVEC); actives raise or lower the signal
Outline: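 Cell-surface uPAR ELISA signal, measured 24 h after dosing human umbilical vein endothelial cells, was analyzed with bidirectional fitting relative to DMSO. Parallel SRB staining of total protein tracked overt cytotoxicity.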

[10] = read-out: Vascular endothelial growth factor receptor 2 (Homo sapiens) (UniProt P35968); test: BSK_4H_VEGFRII: BioMAP Diversity Plus: 4H Assay for Vascular endothelial growth factor receptor 2 (VEGFR2) Biomarker Activity (AID 2283031); conditions: primary human endothelial cells (HUVEC); actives raise or lower the signal;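 on AC50: cell-surface VEGFR2 protein level quantified by ELISA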
Outline: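 ELISA read-out of VEGFRII in primary human umbilical vein endothelium, taken 24 h after chemical treatment. Responses are expressed relative to DMSO, with bidirectional fitting.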

[11] = read-out: Human Leukocyte Antigen - DR isotype (HLADR), HLA-DRA (gene 3122); test: BSK_BE3C_HLADR: BioMAP Diversity Plus: BE3C Assay for Human Leukocyte Antigen - DR isotype (HLADR) Biomarker Activity (AID 2283032); conditions: primary human bronchial epithelial cells; actives raise or lower the signal
Outline: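 Human primary bronchial epithelial cells in the BE3C system were exposed to chemicals for 24 h, after which HLA-DR levels were quantified by ELISA. Activity was fitted bidirectionally, gain or loss of signal, against DMSO as negative control and baseline.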

[12] = read-out: Vascular cell adhesion molecule 1 (VCAM1), VCAM1 (gene 7412); test: BSK_4H_VCAM1: BioMAP Diversity Plus: 4H Assay for Vascular cell adhesion molecule 1 (VCAM1) Biomarker Activity (AID 2283033); conditions: primary human endothelial cells (HUVEC); actives raise or lower the signal
Outline: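 Primary human umbilical vein endothelial cells were exposed to chemicals for 24 h, after which VCAM-1 was quantified by ELISA. Responses were fitted bidirectionally against DMSO as negative control and activity baseline.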

[13] = read-out: Interferon-gamma inducible Protein 10 (IP10), CXCL10 (gene 3627); test: BSK_BE3C_IP10: BioMAP Diversity Plus: BE3C Assay for Interferon-gamma inducible Protein 10 (IP10) Biomarker Activity (AID 2283034); conditions: primary human bronchial epithelial cells; actives raise or lower the signal
Outline: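 Human primary bronchial epithelial cells were exposed to chemicals for 24 hours, after which IP-10 levels were measured by ELISA. Data were fitted bidirectionally against DMSO, which served as the negative control and activity baseline.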

[14] = read-out: Monokine induced gamma interferon (MIG), CXCL9 (gene 4283); test: BSK_BE3C_MIG: BioMAP Diversity Plus: BE3C Assay for Monokine induced gamma interferon (MIG) Biomarker Activity (AID 2283035); conditions: primary human bronchial epithelial cells; actives raise or lower the signal
Outline: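 MIG level was determined by ELISA after 24 h chemical treatment of primary human bronchial epithelial cells. Values were fitted bidirectionally with DMSO as the negative control and activity baseline.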

[15] = read-out: Transforming growth factor beta 1 (TGFb1), TGFB1 (gene 7040); test: BSK_BE3C_TGFb1: BioMAP Diversity Plus: BE3C Assay for Transforming growth factor beta 1 (TGFb1) Biomarker Activity (AID 2283036); conditions: primary human bronchial epithelial cells; actives raise or lower the signal
Outline: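 Human primary bronchial epithelial cells (BE3C system) were dosed with chemical and TGF-b1 levels measured by ELISA at 24 h. Activity was fitted bidirectionally relative to DMSO negative control as baseline.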

[16] = read-out: Plasminogen activator inhibitor-1 (PAI1), SERPINE1 (gene 5054); test: BSK_BE3C_PAI1: BioMAP Diversity Plus: BE3C Assay for Plasminogen activator inhibitor-1 (PAI1) Biomarker Activity (AID 2283037); conditions: primary human bronchial epithelial cells; actives raise or lower the signal
Outline: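 Human primary bronchial epithelial cells were exposed to chemical for 24 h, then PAI-1 was quantified by ELISA. Activity was fitted bidirectionally relative to the DMSO negative control baseline.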

[17] = read-out: urokinase plasminogen activator (uPA), PLAU (gene 5328); test: BSK_BE3C_uPA: BioMAP Diversity Plus: BE3C Assay for urokinase plasminogen activator (uPA) Biomarker Activity (AID 2283038); conditions: primary human bronchial epithelial cells; actives raise or lower the signal
Outline: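 Bronchial epithelial cells (human, primary); chemical 24 h; uPA by ELISA; bidirectional fit vs DMSO. SRB (0.1%, after 10% TCA fixation, 560 nm) in parallel cultures for cytotoxicity.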

[18] = read-out: Urokinase-type plasminogen activator receptor (uPAR), PLAUR (gene 5329); test: BSK_BE3C_uPAR: BioMAP Diversity Plus: BE3C Assay for Urokinase-type plasminogen activator receptor (uPAR) Biomarker Activity (AID 2283039); conditions: primary human bronchial epithelial cells; actives raise or lower the signal
Outline: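 Primary human bronchial epithelial cells were dosed with chemical and harvested 24 h later; uPAR was quantified by ELISA. Activity was fitted bidirectionally against DMSO as negative control and baseline.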

[19] = read-out: Interleukin-6 (IL6), IL6 (gene 3569); test: BSK_CASM3C_IL6: BioMAP Diversity Plus: CASM3C Assay for Interleukin-6 (IL6) Biomarker Activity for (AID 2283040); conditions: primary human coronary artery smooth muscle cells; actives raise or lower the signal
[20] = molecular target: human Vitamin D Receptor (VDR), VDR (gene 7421) (UniProt P11473); test: ATG_VDR_TRANS: Attagene TRANS-FACTORIAL HepG2 Assay for human Vitamin D Receptor (VDR) (AID 2283022; active means hit-call score of the fitted dose curve at least 0.9, where 1 is the maximum)
Chain of human Vitamin D Receptor (VDR), VDR (gene 7421) (P11473 whole entry, looked up, the tested form may be a part): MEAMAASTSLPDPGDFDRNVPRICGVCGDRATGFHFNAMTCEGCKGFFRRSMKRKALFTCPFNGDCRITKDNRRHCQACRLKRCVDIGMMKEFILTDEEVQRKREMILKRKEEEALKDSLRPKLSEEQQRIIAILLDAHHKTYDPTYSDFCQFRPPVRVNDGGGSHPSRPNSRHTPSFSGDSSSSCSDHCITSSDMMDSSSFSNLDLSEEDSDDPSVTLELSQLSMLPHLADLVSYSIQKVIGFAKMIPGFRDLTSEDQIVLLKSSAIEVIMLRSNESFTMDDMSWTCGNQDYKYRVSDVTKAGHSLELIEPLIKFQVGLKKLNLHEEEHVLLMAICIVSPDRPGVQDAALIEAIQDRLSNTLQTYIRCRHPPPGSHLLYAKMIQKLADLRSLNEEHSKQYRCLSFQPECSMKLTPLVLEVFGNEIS
Outline: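 Steps: transfect HepG2 with GAL4-UAS-driven reporter constructs; dose compounds 24 h; isolate RNA, reverse-transcribe, PCR-amplify with 6-FAM-labelled primer extension and HpaI digestion; quantify fragments by capillary electrophoresis relative to DMSO.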

Measured: AC50

CCCCCCCCn1sccc1=O
active: [1] 11.6 µM | [2] 20.8 µM | [3] 15.1 µM | [4] 12.9 µM | [5] 8.69 µM | [6] 21 µM | [7] 12.8 µM | [8] 5.76 µM | [9] 10.5 µM | [11] 7.16 µM | [12] 9.24 µM | [13] 9.14 µM | [14] 13.6 µM | [15] 5.55 µM | [16] 7.33 µM | [17] 9.51 µM | [18] 12.9 µM | [19] 28.3 µM
inactive: [10]

O=C(O)C1C2CCC(O2)C1C(=O)O (configuration not stated)
inactive: [1] | [20] | [3] | [7] | [8] | [10] | [11] | [13] | [14] | [16] | [17] | [18] | [19]
active: [2] 24.4 µM | [4] 9.13 µM | [9] 18.6 µM | [12] 12.1 µM | [15] 18.6 µM

CS(=O)(=O)NC(=O)c1cc(Oc2ccc(C(F)(F)F)cc2Cl)ccc1[N+](=O)[O-]
inactive: [1] | [20] | [2] | [3] | [4] | [7] | [8] | [9] | [10] | [11] | [12] | [13] | [14] | [15] | [16] | [17] | [18] | [19]

O=[N+]([O-])c1ccc(Oc2ccc(Cl)cc2Cl)cc1
inactive: [1] | [20] | [3] | [7] | [8] | [9] | [10] | [12] | [13] | [14] | [15] | [16] | [17] | [18] | [19]
active: [2] 31.2 µM | [4] 39 µM | [11] 20 µM

O=C(Nc1ccccc1)c1ccccc1I
inactive: [1] | [2] | [3] | [4] | [5] | [6] | [7] | [8] | [9] | [10] | [12] | [13] | [14] | [15] | [16] | [17] | [18] | [19]

CC(C)(OOC(C)(C)c1ccccc1)c1ccccc1
inactive: [20] | [7] | [8] | [9] | [13] | [14] | [15] | [16] | [17] | [19]
active: [1] 29.3 µM | [2] 36.5 µM | [3] 11.4 µM | [4] 37.5 µM | [10] 37.3 µM | [12] 26.4 µM | [18] 11.6 µM

c1ccc(C2CO2)cc1 (configuration not stated)
inactive: [1] | [2] | [3] | [4] | [5] | [6] | [7] | [8] | [9] | [10] | [11] | [12] | [13] | [14] | [15] | [16] | [17] | [18] | [19]
